Potency data for seven compounds are collected here from PubChem BioAssay (Tox21).

The nature of assay [1]: Nuclear factor erythroid 2-related factor 2/antioxidant responsive element (Nrf2/ARE) small molecule agonists: qHTS cell viability counter screen in human keratinocytes (AID 1919968; active = well fitted curve in the direction sought with a large enough effect in the repeat runs; an effect the other way counts as inactive or inconclusive; also: nearly all actives have a fitted effect of over 55% in size). In outline:
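After a 5 h attachment period, ARE-reporter keratinocytes were dosed with compounds in DMSO and then cultured 23 h at 37 C. Cell viability came from CellTiter-Fluor signal read after a further 1 h.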

Assay [2] in a line: Nuclear factor erythroid 2-related factor 2/antioxidant responsive element (Nrf2/ARE) small molecule agonists: luciferase reporter gene qHTS assay in human keratinocytes (AID 1919969). Also: nearly all actives have a fitted effect of over 35% in size. Also: potency is read from the fitted curve at half-maximal effect.
Assay [3] has as its target Gonadotropin-releasing hormone receptor (Homo sapiens) (UniProt P30968). As to the kind of experiment: Human gonadotropin-releasing hormone receptor (GnRHR) small molecule agonists, calcium flux assay in GnRHR-HEK293 cells (AID 1920063). Also: nearly all actives have a fitted effect of over 35% in size. In outline:
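We seeded human GnRHR-expressing HEK293 cells for 18 hours, loaded them with calcium dye for an hour at 37 C, added test compounds, and recorded fluorescence intensity kinetically for three minutes.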

In assay [4] the target is KiSS-1 receptor (Homo sapiens) (UniProt Q969F8). As to the kind of experiment: Human kisspeptin (KISS1R) small molecule agonists, calcium flux assay in KISS1R-HEK293 cells (AID 1920064; active = well fitted curve in the direction sought with a large enough effect in the repeat runs; an effect the other way counts as inactive or inconclusive). In outline:
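Kinetic calcium assay, 1 s sampling over 3 min at Ex/Em 480/540, in HEK293 cells engineered with human KISS1R; compounds delivered in DMSO after 1 h dye loading.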

Assay [5] in a line: G protein-coupled receptor (GPCR) small molecule agonists, calcium flux assay: HEK293 wild type cell line counter screen (AID 1920065). Summed up: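 Calcium-sensitive dye, loaded 1 h at 37 C into cells cultured 18 h, reports compound-evoked calcium release as fluorescence (Ex/Em 480/540), measured over 3 min. Agonist mode; 15-point titrations, triplicate.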
Assay [6] is described as follows: p53 small molecule agonists, cell-based qHTS assay with human liver microsomes (AID 1963577). In outline:
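p53RE-bla cells, 4,000/well, compound added after 5 h, with human liver microsomes 0.5 mg/mL and NADPH 0.5 mg/mL final; 16 h at 37 C, then LiveBLAzer 2 h RT, fluorescence.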

The nature of assay [7]: p53 small molecule agonists, cell-based qHTS assay with rat liver microsomes (AID 1963578). In outline: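 p53RE-bla cells, 4,000/well, pre-incubated 5 h, then given compounds plus rat liver microsomes (0.5 mg/mL final) and NADPH (0.5 mg/mL final). Incubation 16 h at 37 C; beta-lactamase reporter read by LiveBLAzer fluorescence after 2 h at room temperature.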
A short description of assay [8]: p53 small molecule agonists, cell-based qHTS assay with human liver microsomes: qHTS cell viability counter screen (AID 1963579). Also: nearly all actives have a fitted effect of over 45% in size. In outline: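 p53RE-bla cells, 4,000/well, dosed 5 hours after plating, with human liver microsomes (0.5 mg/mL final) plus NADPH (0.5 mg/mL final), 16 hours at 37 C. Viability read as CellTiter-Glo luminescence after 30 min at room temperature.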

Assay [9] is described as follows: p53 small molecule agonists, cell-based qHTS assay with rat liver microsomes: qHTS cell viability counter screen (AID 1963580). Also: nearly all actives have a fitted effect of over 45% in size. Summed up:
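HCT-116 p53RE-bla, 4,000 cells/well, 5 h pre-incubation; cpd + rat liver microsomes 0.5 mg/mL + NADPH 0.5 mg/mL (final); 16 h, 37 C; CellTiter-Glo, 30 min RT; luminescence.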

Assay [10] can be described thus: p53 small molecule agonists, cell-based qHTS assay: qHTS cell viability counter screen (AID 1963581). Also: nearly all actives have a fitted effect of over 45% in size. In outline:
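Following 5 h attachment, HCT-116 p53RE-bla cells took up compound for 16 h at 37 C; the reporter was read with B/G FRET substrate (2 h RT), and viability then via CellTiter-Glo ATP luminescence.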

The nature of assay [11]: p53 small molecule agonists, cell-based qHTS assay (AID 1963582; active = well fitted activation curve with a large enough effect in the signal ratio in the repeat runs, not every such curve was filed as active; the % refers to the signal ratio). Summed up:
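In this cell-based concentration-response screen, a p53 response element drives beta-lactamase; cells received DMSO-borne compounds after 5 h culture and were incubated a further 16 h before FRET substrate development.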

The target in assay [12] is 5-hydroxytryptamine receptor 2A (Homo sapiens) (UniProt P28223). As to the kind of experiment: 5-hydroxytryptamine receptor 2A (HTR2A) small molecule antagonists, cell-based qHTS assay (AID 1963586). Also: nearly all actives have a fitted effect of over 45% in size. In outline: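 Antagonist-mode intracellular calcium assay: DOI (4 nM) added after 5 min compound pre-incubation at room temperature to dye-loaded HTR2A-CHO cells. Fluorescence followed for 3 min, sampled every second.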

For assay [13] the target is unchanged. Description: 5-hydroxytryptamine receptor 2A (HTR2A) small molecule agonists, cell-based qHTS assay (AID 1963587). Also: nearly all actives have a fitted effect of over 30% in size. Also: potency is read from the fitted curve at half-maximal effect. In outline: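 Kinetic calcium-flux fluorescence (2 min, 1 sec intervals) after compound addition in agonist mode. HTR2A-CHO cells were cultured 18 h, then dye-loaded 1 h at 37 C.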
The target of assay [14] is Muscarinic acetylcholine receptor M1 (Homo sapiens) (UniProt P11229). As to the kind of experiment: Cholinergic receptor muscarinic 1 (CHRM1) small molecule antagonists, cell-based qHTS assay (AID 1963588). Also: nearly all actives have a fitted effect of over 40% in size. Summed up:
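CHRM1-CHO calcium-flux assay, antagonist mode. Cells were seeded 18 h, dye-loaded 1 h at 37 C and given compound for 5 min at RT, then acetylcholine was added at 50nM. FDSS fluorescence was read 3 min; 15 concentrations, three runs.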

Assay [15] shares this target. As to the kind of experiment: Cholinergic receptor muscarinic 1 (CHRM1) small molecule agonists, cell-based qHTS assay (AID 1963589). Also: nearly all actives have a fitted effect of over 35% in size. In outline:
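Measures agonist-induced intracellular calcium rise. Stable human CHRM1 CHO line, 1 h dye load at 37 C, compounds from DMSO, kinetic fluorescence read.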

Assay [16] is described as follows: cAMP Responsive Elements (CRE) small molecule agonists, cell-based qHTS assay (AID 1963590). Summed up:
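A CRE-responsive beta-lactamase reporter in HEK 293T cells was used. Treatment ran 3 h at 37 C; detection used LiveBLAzer B/G FRET substrate for 2 h at room temperature.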

Assay [17] can be described thus: cAMP Responsive Elements (CRE) small molecule antagonists, cell-based qHTS assay (AID 1963591; active = well fitted inhibition curve with a large enough effect in the signal ratio in the repeat runs, not every such curve was filed as active; the % refers to the signal ratio). In outline:
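HEK293T cells carrying a CRE-driven beta-lactamase reporter receive compound and NKH477 (0.25 uM final) for 3 h. Fluorescence from LiveBLAzer B/G FRET substrate is read after 2 h at room temperature.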

Assay [18] concerns the target Beta-2 adrenergic receptor (Homo sapiens) (UniProt P07550). Description: Adrenergic beta2 receptor (ADRB2) small molecule antagonists, cell-based qHTS assay (AID 1963592). Also: series mostly up to about 92 µM; nearly all actives have a fitted effect of over 50% in size. Summed up: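 Cells (CHO, stable ADRB2 overexpression) incubated 18-20hr at 37C; compounds added from DMSO; agonist mix (1nM isoproterenol, 100uM IBMX, 25uM Ro-20-1724) added; 0.5hr RT; d2-cAMP and anti-cAMP-cryptate added; 1hr RT; 665/615 nm read.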

Assay [19] has the same target. As to the kind of experiment: Adrenergic beta2 receptor (ADRB2) small molecule agonists, cell-based qHTS assay (AID 1963593).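 Also: CHO cells stably overexpressing human ADRB2.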 Summed up:
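CHO cells stably over-expressing ADRB2 were plated overnight at 37C, then dosed with compounds plus a stimulation mix containing 100uM IBMX and 25uM Ro-20-1724 for 0.5hr at room temperature. cAMP was measured by HTRF competition, 1hr.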

The target of assay [20] is D(2) dopamine receptor (Homo sapiens) (UniProt P14416). As to the kind of experiment: Dopamine D2 receptor (DRD2) small molecule agonists, cell-based qHTS assay (AID 1963594). Also: nearly all actives have a fitted effect of over 35% in size. Summed up:
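cAMP accumulation in DRD2-HEK293 cells measured by HTRF after 1 h detection; compounds added 10 min before NKH477 (200nM […]) forskolin-analogue stimulation, 30 min at room temperature, with Ro20-1724 present at 0.1 mM final.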

Structures are written as SMILES. Where “and” joins values, the source holds several entries; their conditions need not be identical. Identical values can stand only once. Results filed as inconclusive are left out. Some structures have more than one record in an assay (separate samples or runs), and their calls can disagree. Calls of active or inactive are those of the source. Unless noted, calls follow the shape of the full dose curve.

5-hydroxytryptamine receptor 2A (Homo sapiens), sequence (P28223 whole entry, looked up): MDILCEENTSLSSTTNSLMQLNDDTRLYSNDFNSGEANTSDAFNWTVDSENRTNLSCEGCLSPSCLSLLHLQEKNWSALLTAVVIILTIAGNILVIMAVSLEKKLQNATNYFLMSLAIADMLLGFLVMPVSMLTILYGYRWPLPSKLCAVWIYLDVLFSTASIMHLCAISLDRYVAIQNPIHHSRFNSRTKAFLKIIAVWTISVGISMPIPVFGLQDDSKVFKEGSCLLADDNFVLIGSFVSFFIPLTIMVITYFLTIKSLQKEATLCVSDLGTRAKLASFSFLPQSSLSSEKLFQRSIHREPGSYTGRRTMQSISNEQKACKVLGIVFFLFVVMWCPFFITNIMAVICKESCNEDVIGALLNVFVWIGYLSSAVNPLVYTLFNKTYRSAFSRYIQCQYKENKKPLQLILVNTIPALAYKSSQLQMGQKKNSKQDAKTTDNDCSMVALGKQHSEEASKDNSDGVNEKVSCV
Beta-2 adrenergic receptor (Homo sapiens), sequence (P07550 whole entry, looked up): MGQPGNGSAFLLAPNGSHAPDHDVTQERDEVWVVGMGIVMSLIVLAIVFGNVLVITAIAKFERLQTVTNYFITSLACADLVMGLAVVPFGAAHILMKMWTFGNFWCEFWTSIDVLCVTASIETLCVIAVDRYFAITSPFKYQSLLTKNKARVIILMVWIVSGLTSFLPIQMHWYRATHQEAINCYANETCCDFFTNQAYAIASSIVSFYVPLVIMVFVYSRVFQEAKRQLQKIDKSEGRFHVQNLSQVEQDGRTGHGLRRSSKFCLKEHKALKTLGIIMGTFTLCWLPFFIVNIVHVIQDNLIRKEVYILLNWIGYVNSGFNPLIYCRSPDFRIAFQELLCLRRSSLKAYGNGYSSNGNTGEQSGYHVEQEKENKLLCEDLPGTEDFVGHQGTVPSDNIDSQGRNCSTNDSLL
Gonadotropin-releasing hormone receptor (Homo sapiens), sequence (P30968 whole entry, looked up): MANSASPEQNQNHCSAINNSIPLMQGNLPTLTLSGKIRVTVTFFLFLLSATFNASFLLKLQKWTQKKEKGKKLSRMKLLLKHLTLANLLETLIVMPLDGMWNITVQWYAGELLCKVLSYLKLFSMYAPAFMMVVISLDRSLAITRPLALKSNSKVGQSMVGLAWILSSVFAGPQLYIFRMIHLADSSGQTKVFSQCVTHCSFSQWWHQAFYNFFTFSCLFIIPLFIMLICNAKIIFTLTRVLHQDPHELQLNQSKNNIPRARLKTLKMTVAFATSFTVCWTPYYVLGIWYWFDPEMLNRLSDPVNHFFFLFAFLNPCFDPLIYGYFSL
KiSS-1 receptor (Homo sapiens), sequence (Q969F8 whole entry, looked up): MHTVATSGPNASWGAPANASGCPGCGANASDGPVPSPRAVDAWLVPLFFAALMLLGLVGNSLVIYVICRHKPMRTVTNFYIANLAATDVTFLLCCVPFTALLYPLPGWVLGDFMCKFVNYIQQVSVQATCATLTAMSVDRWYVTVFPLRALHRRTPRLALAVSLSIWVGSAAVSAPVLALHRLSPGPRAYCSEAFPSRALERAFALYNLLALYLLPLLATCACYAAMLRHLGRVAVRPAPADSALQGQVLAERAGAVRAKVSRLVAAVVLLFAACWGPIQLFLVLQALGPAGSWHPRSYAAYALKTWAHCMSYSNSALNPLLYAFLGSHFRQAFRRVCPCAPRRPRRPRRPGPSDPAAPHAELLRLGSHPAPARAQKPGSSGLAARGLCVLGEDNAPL
D(2) dopamine receptor (Homo sapiens), sequence (P14416 whole entry, looked up): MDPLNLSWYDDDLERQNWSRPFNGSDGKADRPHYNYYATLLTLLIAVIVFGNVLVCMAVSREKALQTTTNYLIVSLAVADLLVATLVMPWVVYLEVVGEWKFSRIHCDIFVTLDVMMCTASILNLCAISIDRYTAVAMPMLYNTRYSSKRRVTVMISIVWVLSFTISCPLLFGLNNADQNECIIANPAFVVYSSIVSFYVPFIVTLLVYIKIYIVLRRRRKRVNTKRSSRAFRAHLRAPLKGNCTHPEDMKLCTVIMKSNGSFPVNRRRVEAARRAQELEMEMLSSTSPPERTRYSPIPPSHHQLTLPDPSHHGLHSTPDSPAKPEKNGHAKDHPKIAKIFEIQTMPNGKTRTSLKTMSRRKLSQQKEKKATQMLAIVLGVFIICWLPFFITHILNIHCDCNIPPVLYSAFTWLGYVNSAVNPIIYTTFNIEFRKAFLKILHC
Muscarinic acetylcholine receptor M1 (Homo sapiens), sequence (P11229 whole entry, looked up): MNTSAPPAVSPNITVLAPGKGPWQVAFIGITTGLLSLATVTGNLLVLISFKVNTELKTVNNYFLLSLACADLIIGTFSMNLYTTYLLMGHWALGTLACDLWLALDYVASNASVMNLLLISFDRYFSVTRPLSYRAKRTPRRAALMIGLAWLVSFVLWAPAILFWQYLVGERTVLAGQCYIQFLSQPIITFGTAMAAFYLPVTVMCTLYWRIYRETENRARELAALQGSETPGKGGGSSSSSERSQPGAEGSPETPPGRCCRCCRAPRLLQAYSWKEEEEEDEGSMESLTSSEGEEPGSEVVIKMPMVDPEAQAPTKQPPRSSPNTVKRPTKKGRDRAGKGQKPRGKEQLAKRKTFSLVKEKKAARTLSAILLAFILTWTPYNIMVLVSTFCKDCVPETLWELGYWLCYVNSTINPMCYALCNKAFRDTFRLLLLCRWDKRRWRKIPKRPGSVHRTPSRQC

As for `CC(C)(C)c1n[nH]c(=O)n(N)c1=O`, the Potency result in assay [1], in assay [2], in [3], in [4], in assay [5] and in assay [6] was “inactive” in each case. Moreover, the Potency result in assay [7], in [8], in [9], in [10], in assay [11] and in assay [12] was “inactive” each time. Moreover, the Potency entry in assay [13], in [14], in assay [15], in assay [16], in [17] and in [18] was “inactive” throughout. Moreover, the Potency result in assay [19] and in assay [20] was “inactive” in each case.
On to `CCCc1cc(C(N)=S)ccn1`, for which the Potency result in assay [1], in assay [2], in assay [3], in assay [4], in assay [5] and in [6] was “inactive” in each case. The Potency entry in assay [7], in assay [8], in [9], in assay [10], in [11] and in assay [12] was “inactive” in each case. Further, the Potency result in [13], in assay [14], in assay [15], in assay [16], in [17] and in assay [18] was “inactive” throughout. Also, the Potency result in [19] and in assay [20] was “inactive” in each case.
Regarding `CCCOC(=O)C(C)O` (stereo not given), the Potency result in [1], in assay [2], in assay [3], in assay [4], in assay [5] and in assay [6] was “inactive” in each case. The Potency result in [7], in assay [8], in assay [9], in assay [10], in assay [11] and in assay [12] was “inactive” each time. Moreover, the Potency entry in assay [13], in assay [14], in assay [15], in assay [16], in [17] and in assay [18] was “inactive” throughout. Besides, the Potency entry in assay [19] and in [20] was “inactive” each time.
Turning to `CCC(C(=O)OCCOCCN(CC)CC)c1ccccc1` (stereo not given), the Potency result in assay [1], in assay [2], in assay [3], in assay [4], in assay [5] and in assay [6] was “inactive” each time. In addition, the Potency entry in [7], in assay [8], in [9], in assay [10], in assay [11] and in [12] was “inactive” each time. For the same compound, the Potency result in [14], in assay [15], in assay [16], in [17], in assay [18] and in [19] was “inactive” each time. The Potency result in assay [20] was “inactive”. Further, the Potency in assay [13] is 2680 nM (active).
As for `COc1ccc(N)c(OC)c1`, the Potency entry in [1], in assay [3], in [4], in [5], in [6] and in [7] was “inactive” throughout. The Potency result in assay [8], in assay [9], in assay [10], in [11], in assay [12] and in [13] was “inactive” in each case. In addition, the Potency entry in [14], in assay [15], in assay [16], in [17], in [18] and in assay [19] was “inactive” throughout. Besides, in assay [20], the Potency entry is “inactive”. Besides, the Potency entry in assay [2] was “inactive and 68.6 µM (active)”.
Turning to `CCN(CC)CC(=O)OCC(=O)[C@@]1(O)CC[C@H]2[C@@H]3CCC4=CC(=O)CC[C@]4(C)[C@H]3[C@@H](O)C[C@@]21C`, the Potency result in [1], in assay [2], in [3], in assay [4], in [5] and in assay [6] was “inactive” in each case. The Potency result in [7], in [8], in assay [9], in assay [10], in assay [11] and in assay [12] was “inactive” in each case. For the same compound, the Potency entry in assay [13], in [14], in assay [15], in assay [16], in assay [17] and in [18] was “inactive” throughout. Also, the Potency entry in assay [19] and in [20] was “inactive” in each case.
Turning to `CC(=O)N1C[C@H](O)C[C@H]1C(=O)O`, the Potency result in [1], in assay [2], in assay [3], in assay [4], in assay [5] and in assay [6] was “inactive” in each case. In addition, the Potency result in assay [7], in assay [8], in assay [9], in assay [10], in assay [11] and in [12] was “inactive” each time. The Potency result in assay [13], in assay [14], in assay [15], in assay [16], in assay [17] and in assay [18] was “inactive” each time. The Potency result in assay [19] and in assay [20] was “inactive” each time.
